Measured values from PubChem BioAssay (Tox21).
Records with an inconclusive call do not appear. Unmarked numbers belong to inactive results. Activity calls are given as the source filed them. Calls come from the whole dose curve; as a rule, active = well fitted cell-killing curve with a large enough effect in the repeat runs; inconclusive = weak or mixed curves, or effect the other way; inactive = flat fitted curve, though single readings scatter.

Assay: Nuclear factor erythroid 2-related factor 2/antioxidant responsive element (Nrf2/ARE) small molecule agonists: qHTS cell viability counter screen in human keratinocytes (AID 1919968); note: nearly all actives have a fitted effect of over 55% in size
Conditions: KeratinoSens HaCaT ARE cells viability, CellTiter-Fluor, 24 h; series mostly up to 92.4 µM; activity change, negative = cytotoxicity: at the top concentration
From the text: U.S. Tox21 Program National Center for Advancing Translational Sciences [NCATS] Division of Preclinical Innovation [DPI] U.S. Environmental Protection Agency [EPA] National Institutes of Environmental Health Sciences [NIEHS] National Toxicology Program [NTP] U.S. Food and Drug Administration [FDA] Tox21 Assay Overview: Oxidative stress has been implicated in the pathogenesis of a variety of diseases ranging from cancer to neurodegeneration. The antioxidant response element (ARE) signaling pathway plays an important role in the amelioration of oxidative stress. The KeratinoSens (Givaudan, Switzerland) is an in vitro test method which quantifies luciferase induction as a measure of activation of Keap1-Nrf2-antioxidationt/electrophile response element (ARE) dependant pathway in HaCaT human keratinocytes stably transfected with a selectable plasmid. The KeratinoSens assay is a cell-based assay with a reporter cell line to detect potential skin sensitizers by their ability to induce the Nrf2/ARE-response. The activation of the report gene under culture conditions can be detected by ONE-Glo Luciferase Assay System (Promega, Madison, WI). This cell line has been used to screen the Tox21 10K compound library to identify agonists that induce oxidative stress. The cytotoxicity of the Tox21 compound library against the KS-ARE cell line was tested in parallel by measuring the cell viability using CellTiter- Fluor assay system (Promega, Madison, WI) in the same wells.
Tox21 Assay Protocol Summary: HaCaT derived cell line KeratinoSens were dispensed at 1,500 cells/5uL/well in 1536-well white wall/solid bottom plates using a Multidrop Combi (ThermoFisher Scientific, Waltham, MA) dispenser. After the assay plates were incubated at 37 C/5% CO2 for 5 h, 23 nL of compounds dissolved in DMSO, positive controls or DMSO only was transferred to the assay plate by a pintool workstation (Kalypsys, San Diego, CA). The plates were incubated at 37 C/5% CO2 for 23 h, followed by addition of 1uL/well of CellTiter-Fluor reagent into the assay plates using a Flying Reagent Dispenser (Aurora Discovery, San Diego, CA) for cell viability readout that measures cytotoxicity. After 1 h incubation at 37 C/5% CO2 the fluorescence intensity was measured using a ViewLux (PerkinElmer, Shelton, CT) plate reader.
% is set by controls: 0 for no effect and ±100 for the full control effect; potency is the fitted concentration of half-maximal effect.

| SMILES | activity change, negative = cytotoxicity | Potency |
| --- | --- | --- |
| CC(S)C(=O)NCC(=O)O (stereo not given) | -5.54% [at 42.5 µM] | – |
| CCCCN=C(N)N=C(N)N | 3.25% [at 42.5 µM] | – |
| OCCCCl | -1.81% | – |
| Cc1ccc(C)o1 | 2.79% | – |
| CC1COc2ccccc2N1 (stereo not given) | 6.51% | – |
| C=CC(=O)OCCCCCCCC | -0.313% | – |
| C[C@@H](O)[C@H]1C(=O)N2C(C(=O)O)=C(SCCN=CN)C[C@H]12 | -5.94% [at 42.5 µM] | – |
| C=CC(=O)O[C@H]1C[C@@H]2CC[C@@]1(C)C2(C)C | -2.1% | – |
| COc1c(Cl)ccc(Cl)c1C(=O)O | – | inactive |
| O=C(c1ccc2c(c1)C(=O)OC2=O)c1ccc2c(c1)C(=O)OC2=O | 1.53% | – |
| CC(=O)O[C@H](CC(=O)[O-])C[N+](C)(C)C | 0.402% | – |
| Cc1cccc(S(=O)(=O)O)c1C | -1.97% | – |
| CC(=O)O[C@]1(C(C)=O)CC[C@H]2[C@@H]3C=C(C)C4=CC(=O)CC[C@]4(C)[C@H]3CC[C@@]21C | -6.83% | – |
| [Cl][Dy]([Cl])[Cl] | -11.4% | – |
| CCCN[C@H]1CCc2nc(N)sc2C1 | – | inactive |
| CCN(C=O)CC | 2.02% | – |
| Cc1ccc(C)cc1 | -0.815% | – |
| CCn1cc(C(=O)O)c(=O)c2cc3c(cc21)OCO3 | – | inactive |
| COc1cccc(OC)c1C(=O)N[C@@H]1C(=O)N2[C@@H]1SC(C)(C)[C@@H]2C(=O)O | 0.548% [at 42.5 µM] | – |
| CC(CC=O)CC(C)(C)C (stereo not given) | -2.62% | – |

| SMILES | activity change, negative = cytotoxicity | Potency |
| --- | --- | --- |
| O=S(=O)(O)CCCN1CCOCC1 | -5.7% | – |
| Clc1ccc2c(c1)C(N1CCNCC1)=Nc1ccccc1O2 | – | 61.1 µM (active) |
| CCC(C(=O)OCCOCCN(CC)CC)c1ccccc1 (stereo not given) | 12.9% [at 42.5 µM] | – |
| CC1CCCC(=O)C1=O (stereo not given) | 2.15% | – |
| CC(=C(CCOC(=O)C(C)C)SSC(CCOC(=O)C(C)C)=C(C)N(C=O)Cc1cnc(C)nc1N)N(C=O)Cc1cnc(C)nc1N | -12.3% [at 42.5 µM] | – |
| CC1CCc2nccnc21 (stereo not given) | -4.61% | – |
| Cc1oc(C)c(C(=O)Nc2ccccc2)c1C | 1.88% | – |
| CCCOCCC | 2.26% | – |
| IC(I)I | – | inactive |
| COC(=O)c1cc(Cl)c(NC(C)=O)cc1OC | 0.538% [at 42.5 µM] | – |
| CCO/C([O-])=N/c1c[n+](N2CCOCC2)no1 | 18.4% [at 42.5 µM] | – |
| NC(=O)c1ccccc1Cl | 1.55% | – |
| O=C1OC[C@H](Cc2cccc(O)c2)[C@H]1Cc1cccc(O)c1 | 2.51% [at 42.5 µM] | – |
| CCC(=O)OC | 2.44% | – |
| COc1cc(C(=S)N2CCOCC2)cc(OC)c1OC | -0.962% [at 42.5 µM] | – |
| O=C(O)C[C@H](NC(=O)OCc1ccccc1)C(=O)O | -1.94% | – |
| O=C(O)CCCCCC(=O)O | -2.47% | – |
| O=C(O)[C@H](O)[C@@H](O)[C@H](O[C@@H]1O[C@H](CO)[C@H](O)[C@H](O)[C@H]1O)[C@H](O)CO | 3.07% [at 42.5 µM] | – |
| CC(C)CCCCCOC(=O)CS | 2.14% | – |
| CN(C)CCOC(c1ccc(Cl)cc1)c1ccccn1 (stereo not given) | 2.29% [at 42.5 µM] | – |
